From PubChem BioAssay (NCATS)
Inconclusive results are not listed. The source made the active and inactive calls. Calls come from the whole dose curve; as a rule, active = well fitted curve in the direction sought with a large enough effect; inconclusive = small, poorly fitted or top-dose-only effect, or another doubt; inactive = no such curve, though single readings can be large; an effect the other way counts as inactive or inconclusive.

Columns and labels:
[1] = Quantitative High-Throughput drug screen in 47 multiple myeloma cell lines against the NCATS MIPE library collection: KHM11_PLB cell viability assay (AID 1918962); note: nearly all actives have a fitted effect of over 35% in size
Summary of the method: (§1)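 Inhibition of cell viability is measured here. Each line was plated at 500 cells per well, treated with MIPE 4.0 drugs, kept 48 hours at 37C, then assayed for ATP content by CellTiter-Glo luminescence.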

[2] = Quantitative High-Throughput drug screen in 47 multiple myeloma cell lines against the NCATS MIPE library collection: JIM3_ECACC cell viability assay (AID 1918963; note: nearly all actives have a fitted effect of over 35% in size)
Summary of the method: as §1

[3] = Quantitative High-Throughput drug screen in 47 multiple myeloma cell lines against the NCATS MIPE library collection: JIM1_ECACC cell viability assay (AID 1918964)
Summary of the method: (§2)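 Myeloma cell lines, 500 cells per well, exposed to MIPE 4.0 library compounds for 48 h at 37C, 5% CO2. Viability from ATP by CellTiter-Glo luminescence; normalised to DMSO (100%) and media-only (0%) wells.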

[4] = Quantitative High-Throughput drug screen in 47 multiple myeloma cell lines against the NCATS MIPE library collection: INA6_PLB cell viability assay (AID 1918965; note: nearly all actives have a fitted effect of over 55% in size)
Summary of the method: (§3)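 qHTS of the MIPE 4.0 collection: 500 myeloma cells/well, 48 h drug exposure at 37C in 5% CO2, then CellTiter-Glo for 5 min at room temperature before luminescence reading.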

[5] = Quantitative High-Throughput drug screen in 47 multiple myeloma cell lines against the NCATS MIPE library collection: JJN3_DSMZ cell viability assay (AID 1918966; note: nearly all actives have a fitted effect of over 50% in size)
Summary of the method: as §2

[6] = Quantitative High-Throughput drug screen in 47 multiple myeloma cell lines against the NCATS MIPE library collection: H1112_PLB cell viability assay (AID 1918967; note: nearly all actives have a fitted effect of over 30% in size)
Summary of the method: as §2

[7] = Quantitative High-Throughput drug screen in 47 multiple myeloma cell lines against the NCATS MIPE library collection: Karpas25_ECACC cell viability assay (AID 1918968; note: nearly all actives have a fitted effect of over 35% in size)
Summary of the method: as §2

[8] = Quantitative High-Throughput drug screen in 47 multiple myeloma cell lines against the NCATS MIPE library collection: KMS27_JCRB cell viability assay (AID 1918970); note: nearly all actives have a fitted effect of over 30% in size
Summary of the method: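 Luminescent ATP read-out (CellTiter-Glo, 5 min at room temperature) after 48 h compound exposure of 500 KMS27_JCRB cells per well; DMSO wells define full viability and media-only wells zero.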

[9] = Quantitative High-Throughput drug screen in 47 multiple myeloma cell lines against the NCATS MIPE library collection: KMS12BM_JCRB cell viability assay (AID 1918971); note: nearly all actives have a fitted effect of over 35% in size
Summary of the method: (§4)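 Steps: seed 500 cells per well; pin-transfer MIPE 4.0 library; incubate 48 h at 37C, 5% CO2, humidified; add CellTiter-Glo, 5 min room temperature; read luminescence.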

[10] = Quantitative High-Throughput drug screen in 47 multiple myeloma cell lines against the NCATS MIPE library collection: KMS12PE_JCRB cell viability assay (AID 1918972); note: nearly all actives have a fitted effect of over 30% in size; for viability: series mostly up to about 46 µM
Summary of the method: as §3

[11] = Quantitative High-Throughput drug screen in 47 multiple myeloma cell lines against the NCATS MIPE library collection: KMS20_JCRB cell viability assay (AID 1918973); note: nearly all actives have a fitted effect of over 45% in size
Summary of the method: as §2

[12] = Quantitative High-Throughput drug screen in 47 multiple myeloma cell lines against the NCATS MIPE library collection: MOLP8_DSMZ cell viability assay (AID 1918977); note: nearly all actives have a fitted effect of over 45% in size
Summary of the method: (§5)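 Viability after 48 h drug exposure was measured as ATP-dependent luminescence. Cells, 500 per well, sat at 37 °C under 5% CO2; DMSO wells set 100%, media-only wells 0%.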

[13] = Quantitative High-Throughput drug screen in 47 multiple myeloma cell lines against the NCATS MIPE library collection: NCIH929_DSMZ cell viability assay (AID 1918978); note: nearly all actives have a fitted effect of over 35% in size
Summary of the method: as §5

[14] = Quantitative High-Throughput drug screen in 47 multiple myeloma cell lines against the NCATS MIPE library collection: OCIMY1_PLB cell viability assay (AID 1918979); note: nearly all actives have a fitted effect of over 35% in size; for viability: series mostly up to about 46 µM
Summary of the method: as §5

[15] = Quantitative High-Throughput drug screen in 47 multiple myeloma cell lines against the NCATS MIPE library collection: MM1R_ATCC cell viability assay (AID 1918981); note: nearly all actives have a fitted effect of over 35% in size
Summary of the method: as §5

[16] = Quantitative High-Throughput drug screen in 47 multiple myeloma cell lines against the NCATS MIPE library collection: LP1_DSMZ cell viability assay (AID 1918982); note: nearly all actives have a fitted effect of over 35% in size
Summary of the method: as §5

[17] = Quantitative High-Throughput drug screen in 47 multiple myeloma cell lines against the NCATS MIPE library collection: KMS26_JCRB cell viability assay (AID 1918975); note: nearly all actives have a fitted effect of over 45% in size
Summary of the method: as §4

[18] = Quantitative High-Throughput drug screen in 47 multiple myeloma cell lines against the NCATS MIPE library collection: MMM1_PLB cell viability assay (AID 1918976); note: nearly all actives have a fitted effect of over 35% in size
Summary of the method: as §5

[19] = Quantitative High-Throughput drug screen in 47 multiple myeloma cell lines against the NCATS MIPE library collection: MM1S_ATCC cell viability assay (AID 1918980); note: nearly all actives have a fitted effect of over 45% in size
Summary of the method: as §5

Measured: Potency
Potency is the fitted concentration of half-maximal effect.

O=C1C(Cl)=C(NCCN2CCOCC2)C(=O)c2ncccc21
active: [1] 9.35 µM | [2] 8.33 µM | [3] 2.96 µM | [4] 2.96 µM | [5] 3.72 µM | [6] 11.8 µM | [7] 2.64 µM | [8] 2.64 µM | [9] 2.96 µM | [10] 3.32 µM | [11] 4.69 µM | [12] 2.96 µM | [13] 7.43 µM | [14] 6.62 µM | [15] 3.32 µM | [16] 8.33 µM

Clc1ccc(C(c2ccc(Cl)cc2)n2cc[n+](CC(OCc3ccc(Cl)cc3Cl)c3ccc(Cl)cc3Cl)c2)cc1 (stereo not drawn)
active: [1] 10.5 µM | [2] 16.6 µM | [3] 8.33 µM | [4] 8.33 µM | [5] 20.9 µM | [6] 11.8 µM | [7] 7.43 µM | [9] 23.5 µM | [10] 7.43 µM | [11] 8.33 µM | [17] 16.6 µM | [18] 18.7 µM | [12] 18.7 µM | [13] 9.35 µM | [14] 18.7 µM | [19] 16.6 µM | [15] 18.7 µM | [16] 18.7 µM

NC[C@@H]1O[C@@H](O[C@H]2[C@@H](O)[C@H](O[C@@H]3[C@@H](O)[C@@H](N)C[C@H](N)[C@H]3O[C@H]3O[C@H](CN)[C@@H](O)[C@@H](O)[C@H]3N)O[C@H]2CO)[C@H](N)[C@@H](O)[C@@H]1O
not listed: [9] | [11] | [12] | [18] | [19]
inactive: all other assays above

O=C(NCc1ccncc1)C12C[C@H]3C[C@@H](C1)CC(c1ccc(Cl)cc1)(C3)C2
inactive: [1] | [13]
active: [2] 23.5 µM | [3] 13.2 µM | [4] 20.9 µM | [6] 13.2 µM | [7] 20.9 µM | [9] 20.9 µM | [10] 26.4 µM | [18] 14.8 µM | [15] 18.7 µM

CC(=O)Nc1ccc([C@H](C)C(=O)Nc2ncc(C(C)C)s2)cc1
active: [1] 4.69 µM | [2] 7.43 µM | [3] 1.66 µM | [4] 4.18 µM | [6] 4.18 µM | [7] 1.05 µM | [9] 2.35 µM | [11] 3.32 µM | [17] 1.32 µM | [12] 3.32 µM | [13] 0.264 µM | [14] 5.9 µM | [15] 0.743 µM | [16] 2.35 µM

O=C1c2ccccc2-[n+]2ccc3c([nH]c4ccccc43)c21
active: [1] 2.35 µM | [2] 0.59 µM | [3] 3.72 µM | [4] 1.18 µM | [5] 1.48 µM | [6] 5.26 µM | [7] 0.418 µM | [8] 2.64 µM | [9] 2.09 µM | [10] 5.26 µM | [11] 1.05 µM | [17] 2.35 µM | [18] 1.32 µM | [12] 1.48 µM | [13] 3.32 µM | [14] 3.72 µM | [19] 2.64 µM | [15] 2.09 µM | [16] 2.35 µM

NC1=N[C@@]2(c3cc(NC(=O)c4ccc(F)cn4)ccc3F)COC[C@@H]2CS1
active: [1] 13.2 µM | [3] 0.935 µM | [4] 14.8 µM | [6] 10.5 µM | [7] 14.8 µM | [8] 0.264 µM | [10] 1.05 µM
inactive: [2] | [9] | [14]

COc1cc2ncnc(Nc3ccc(F)c(Cl)c3)c2cc1OCCCN1CCOCC1
active: [1] 3.4 µM | [2] 13.6 µM | [3] 5.4 µM | [4] 5.4 µM | [5] 42.9 µM | [6] 1.52 µM | [7] 6.05 µM | [8] 13.6 µM | [9] 34 µM | [10] 3.03 µM | [11] 3.4 µM | [17] 38.2 µM | [18] 54 µM | [12] 48.1 µM | [13] 4.29 µM | [14] 48.1 µM | [19] 3.03 µM | [15] 21.5 µM | [16] 48.1 µM

CO[C@H]1C=CC=C(C)C(=O)NC2=CC(=O)C(NCCN(C)C)=C(C[C@@H](C)C[C@H](OC)[C@@H](O)[C@@H](C)C=C(C)[C@@H]1OC(N)=O)C2=O
active: [1] 0.0372 µM | [2] 0.0743 µM | [3] 0.0209 µM | [4] 0.0235 µM | [5] 0.0296 µM | [6] 3.32 µM | [7] 0.059 µM | [8] 0.0264 µM | [9] 0.0469 µM | [10] 0.0662 µM | [11] 0.001 µM | [17] 0.0332 µM | [18] 1.66 µM | [13] 0.059 µM | [14] 0.132 µM | [19] 0.105 µM | [15] 0.0296 µM | [16] 0.418 µM

CC[C@H]1OC(=O)[C@H](C)C(=O)[C@H](C)[C@@H](O[C@H]2O[C@H](C)C[C@H](N(C)C)[C@@H]2O)[C@](C)(OC)C[C@@H](C)C(=O)[C@H](C)[C@H]2N(CCCCn3cnc(-c4cccnc4)c3)C(=O)O[C@]12C
inactive: [1] | [2] | [3] | [4] | [7] | [8]
active: [6] 13.2 µM | [9] 29.6 µM | [15] 16.6 µM
